Data on three compounds can be found in PubChem BioAssay (NCI).

This is part of a sample that, as a whole, favours compounds with a hit. Of some 83,000 tested, about 20% had one in any assay.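 Assay: single dose, 48 h. Readout: percent growth (0 = no net growth; negative = cell death). Active: <10.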 Values without a mark were called inactive.

In this assay the test system is HL-60(TB) leukemia. The experiment in a line: NCI-60 one-dose screen, 48 h (100 = growth as untreated, 0 = no growth, -100 = all killed). The following applies: 10 µM unless noted.
Regarding `COc1ccc(/C=C2\SC(=Nc3cc(C)[nH]n3)NC2=O)cc1`, the growth is 87.1%.

Take `C#C[C@]1(O)CC[C@H]2[C@@H]3CC=C4c5sc(NCc6ccccc6)nc5CC[C@]4(C)[C@H]3CC[C@@]21C`: the growth was 24%.

For `COC(=O)/C=C/c1c(C2(C)NC(=O)c3ccccc3N2)c(=O)oc2ccc(Cl)cc12` (stereo not drawn), the growth was 109%.
